# According to PubChem BioAssay:
# Active and inactive are the calls of the source. Unless noted, the rule behind the calls is not given here.
# How the values were obtained:
# [1] = test system: XIP peptide (Xip251-270) binding; experiment: small-molecule binders of XIP peptide, primary screen, biochemical, small-molecule microarray, fluorescence 635/667 nm, 0.1 µg/mL protein (AID 1182); conditions: fluorescent protein binding, 635 nm, higher = more signal, called active from +8 up or from −8 down
# [2] = test system: XIP peptide (Xip251-270); experiment: small-molecule binders of XIP peptide, primary screen, biochemical, small-molecule microarray, fluorescence 635/667 nm, 0.5 µg/mL protein (AID 1183); conditions: small-molecule microarray binding, fluorescence 635 nm; higher = more signal
# [3] = Plasmodium falciparum growth inhibition, primary screen, strain 3D7, DAPI fluorescence, 100 nL (AID 1184);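 note: parasites grown inside human red blood cells in medium with human serum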; conditions: P. falciparum 3D7 growth, 3 d, higher = more signal
# [4] = target: Homeobox protein Hox-A13 (Mus musculus) (UniProt Q62424); experiment: inhibitors of HoxA13-DNA binding, primary screen, biochemical, fluorescence polarization, labeled oligonucleotide (AID 1185); conditions: 15 min, higher = more signal, called active from +8 up or from −8 down
# [5] = inhibitors of hydroxyurea-induced Chk1 phosphorylation, primary screen, imaging, HeLa, phospho-Chk1 antibody, percent positive cells (AID 1186); conditions: hydroxyurea-induced phospho-Chk1 immunofluorescence imaging, higher = more signal
# [6] = inhibitors of hydroxyurea-induced Chk1 phosphorylation, primary screen, imaging, HeLa, phospho-Chk1 nuclear intensity (AID 1187); conditions: hydroxyurea-induced phospho-Chk1 immunofluorescence imaging, higher = more signal
# Chain of Homeobox protein Hox-A13 (Mus musculus) (Q62424 whole entry, looked up): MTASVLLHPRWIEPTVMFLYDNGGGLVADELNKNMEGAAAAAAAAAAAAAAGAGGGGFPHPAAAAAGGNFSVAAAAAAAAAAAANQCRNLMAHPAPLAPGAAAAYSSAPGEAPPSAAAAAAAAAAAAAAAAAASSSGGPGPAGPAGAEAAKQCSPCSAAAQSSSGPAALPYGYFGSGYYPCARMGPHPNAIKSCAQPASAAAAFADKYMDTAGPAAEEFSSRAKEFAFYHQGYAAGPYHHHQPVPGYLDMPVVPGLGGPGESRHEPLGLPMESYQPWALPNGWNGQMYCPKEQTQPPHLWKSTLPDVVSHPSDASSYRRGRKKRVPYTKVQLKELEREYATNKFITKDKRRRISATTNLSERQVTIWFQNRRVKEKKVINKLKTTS
SMILES,composite z-score [1],composite z-score [2],z-score [3],z-score [4],z-score [5],z-score [6]
CC(C)C[C@@H]1NC(=O)[C@H]2C[C@@H](C(=O)NCCCCCNC(=O)CS)[C@@H](c3cccc(OCCO)c3)N2C1=O,1.38 (inactive),0.713,-0.159,-3.89 (inactive),-0.351 (inactive),0.184 (inactive)
COC(=O)[C@@]1(Cc2ccccc2N=[N+]=[N-])COC(c2ccc(OCCCO)cc2)=N1,1.25 (inactive),0.66,-0.82,-5.06 (inactive),0.428 (inactive),0.135 (inactive)
CCCN1C(=O)[C@@]2(CCC(=O)OC(C)(C)C)N=C(c3ccc(OCCCO)cc3)O[C@H]2c2ccccc21,0.317 (inactive),0.563,-2.31,-3.53 (inactive),-0.0458 (inactive),0.261 (inactive)
Cc1ccc(S[C@]2(C(=O)NCC(C)C)CC(=O)N(Cc3ccccc3Cl)[C@@H]2c2ccc(CO)cc2)cc1,0.0729 (inactive),-0.313,0.423,-2.53 (inactive),0.259 (inactive),0.658 (inactive)
COCCOC(=O)N1C(=O)[C@@]2(c3cc(C#CC4=CCCCC4)ccc31)[C@H](C(=O)N1CCc3cc(OC)c(OC)cc3C1)[C@H]1C(=O)O[C@H](c3ccccc3)[C@H](c3ccccc3)N1[C@@H]2c1ccccc1OCCO,0.0851 (inactive),0.544,-2.23,2.24 (inactive),-0.0513 (inactive),0.226 (inactive)
COCCOC(=O)N1C(=O)[C@@]2(c3cc(C#CC4(O)CCCCCC4)ccc31)[C@H](C(=O)N1CCCCCCC1)[C@H]1C(=O)O[C@H](c3ccccc3)[C@H](c3ccccc3)N1[C@@H]2c1ccccc1OCCO,-0.0713 (inactive),0.762,-2.39,3.19 (inactive),-0.0968 (inactive),0.298 (inactive)
COC(=O)[C@@]1(Cc2ccccc2)[C@H]2c3cc(C(=O)N4CCCC4)n(Cc4ccc(C)o4)c3C[C@H]2CN1C(=O)c1ccccc1,1.04 (inactive),0.814,-1.11,-4.62 (inactive),0.56 (inactive),0.421 (inactive)
CC(C)C[C@@H]1NC(=O)[C@H]2C[C@@H](C(=O)NCCCCCCNC(=O)CS)[C@@H](c3cccc(OCCO)c3)N2C1=O,0.821 (inactive),0.792,-0.0202,-2.77 (inactive),0.0162 (inactive),0.12 (inactive)
COCCOC(=O)N1C(=O)[C@@]2(c3ccccc31)[C@H](c1ccc(O)cc1)N1[C@H](c3ccccc3)[C@H](c3ccccc3)OC(=O)[C@H]1[C@@H]2C(=O)N1CCc2cc(OC)c(OC)cc2C1,1.46 (inactive),0.794,-1.27,-1.87 (inactive),0.043 (inactive),0.361 (inactive)
Cc1ccc([C@H]2[C@H](C(=O)O)[C@H](Sc3ccccc3)[C@@H](C(C)C)N2S(=O)(=O)c2ccc(C)cc2)cc1,2.49 (inactive),0.787,-0.619,-6 (inactive),0.237 (inactive),-0.0069 (inactive)
CCC[C@@H]1C=C(C(=O)O)[C@H](c2ccc(C)cc2)N1S(=O)(=O)c1ccc(C)cc1,-0.0617 (inactive),0.884,0.977,-3.27 (inactive),0.941 (inactive),1.34 (inactive)
COC(=O)C(CC#Cc1ccc2c(c1)[C@]1(C(=O)N2)[C@H](c2ccc(OCCO)cc2)N2[C@H](c3ccccc3)[C@H](c3ccccc3)OC(=O)[C@H]2[C@@H]1C(=O)NC[C@H](O)c1ccccc1)C(=O)OC,1.14 (inactive),0.836,-1.79,-0.715 (inactive),0.0415 (inactive),0.364 (inactive)
C=CC[C@@]1(C(=O)N2CCOCC2)N=C(c2ccc(OCCCO)cc2)O[C@@H]1c1ccccc1N=[N+]=[N-],1.18 (inactive),0.598,-1.75,-3.44 (inactive),-0.217 (inactive),-0.141 (inactive)
